The full list was thinned out, with hits kept by preference.
VHR inh color: VHR1 phosphatase inhibitors, primary screen, biochemical, colorimetric, HTS; recombinant VHR phosphatase, colorimetric substrate read-out; inhibition, % at 20 µM; 0.7% of 50,000 active; in the data active = inhibition above about 60%
Target sequence (P51452 whole entry, looked up): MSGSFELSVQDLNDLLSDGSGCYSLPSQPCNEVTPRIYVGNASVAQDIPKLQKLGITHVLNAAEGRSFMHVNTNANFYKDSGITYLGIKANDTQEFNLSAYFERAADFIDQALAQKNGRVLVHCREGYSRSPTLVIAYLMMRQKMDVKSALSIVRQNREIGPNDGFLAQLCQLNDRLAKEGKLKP
Hits are given with their value; i = inactive; + = active, no number.

SMILES	VHR inh color
CCOc1cc(-c2ccc(O)cc2)cc(=O)c2c(C)oc(C)c12	i
CCN1C(=O)/C(=C/c2cccc(OC)c2OC)C(=O)NC1=S	i
CCN(CC)S(=O)(=O)c1ccc(Cl)c(C(=O)Nc2ccccn2)c1	i
COc1ccc(-c2cc(C(F)(F)F)n3nc(C(=O)NCCc4ccccc4)cc3n2)cc1OC	i
O=C1NC(=O)/C(=C\c2cccc(Cl)c2)S1	i
Cc1cc(Br)ccc1N1C(=O)/C(=C/c2cccs2)C(=O)NC1=S	102
CC(C)C1=NN2C(=N)/C(=C/c3cc(Cl)ccc3OCc3ccccc3)C(=O)N=C2S1	i
O=C1NC(=S)NC(=O)C1=Cc1ccc(-c2ccc([N+](=O)[O-])cc2Br)o1	64.2
Cc1ccc(N2C(=O)C=CC2=O)c(Br)c1	i
COC(=O)c1c(-c2ccc(OC)cc2)csc1N	i
c1ccc2c(CNC34CC5CC(CC(C5)C3)C4)c[nH]c2c1	+
C=CCN1C(=O)/C(=C\c2ccc(-c3ccc(OC)cc3[N+](=O)[O-])o2)C(=O)NC1=S	i
Cc1ccc(C)n1-c1ccc(OCC(=O)O)cc1	i
O=C1CSC2=NCN(c3cccc(Cl)c3)CN12	i
CN1CCC(=NNC(=O)c2cccc([N+](=O)[O-])c2)CC1	i
Cc1cccc(NC(=S)NC(=O)c2ccco2)c1	i
O=[N+]([O-])c1ccc(-c2ccc(C(=S)N3CCOCC3)o2)cc1	i
Cc1nc(N)sc1-c1csc(Nc2ccccn2)n1	i
C=CCc1cccc2cc(C(=O)NCc3ccccc3)c(=O)oc12	i
COC(=O)C1C2C(=O)N(c3ccc([N+](=O)[O-])cc3)C(=O)C12c1ccc(C)cc1 (stereo not drawn)	116.4
COC(=O)C1C2C(=O)N(c3ccc([N+](=O)[O-])cc3)C(=O)C12c1ccc(Cl)cc1 (stereo not drawn)	102.2
CC1CCC2(CC1)C(C#N)=C(SCC(N)=O)NC(=O)C2C#N (stereo not drawn)	i
CN1C(=O)/C(=C\c2ccc([N+](=O)[O-])o2)SC1=S	i
Cc1ccc(C)n1-c1ccc(C(=O)O)c(Cl)c1	i
C=CCN1C(=O)/C(=C\c2cc(C)n(-c3ccc([N+](=O)[O-])cc3)c2C)SC1=S	i
SMILES	VHR inh color
CCOc1ccc(C(=S)N2CCOCC2)cc1	i
CCOc1ccc(N(CC(=O)N[C@@H]2CCCC[C@H]2O)S(C)(=O)=O)cc1	i
COc1ccccc1OCCOc1c(Cl)cc(/C=N/n2cnnc2)cc1OC	i
O=c1c2ccccc2nc(/C=C\c2ccccc2)n1-c1ccc(O)cc1	i
CCOC(=O)C1=NNC(C(=O)OCC)(C(=O)OCC)C1c1ccccc1 (stereo not drawn)	101
Fc1ccccc1-n1nnnc1SCc1cc2c(cc1Cl)OCO2	114
Cc1ccc(-c2ccc(OCC(=O)Nc3ccc(F)cc3)cc2)cc1	i
CC(=O)Nc1ccc2c(c1)C1C=CCC1C(C(=O)O)N2 (stereo not drawn)	i
Cc1ccc(C)c(-c2csc(N)c2C(=O)OC(C)C)c1	i
CCC1=NN2C(=N)/C(=C/c3ccc(-c4ccc([N+](=O)[O-])cc4Br)o3)C(=O)N=C2S1	i
Cc1ccc(N=C2NC(=O)/C(=C/c3cccc(O)c3)S2)cc1Cl	i
C=CCN1C(=O)/C(=C\c2cccn2-c2ccc([N+](=O)[O-])cc2)C(=O)NC1=S	80.0
COc1cccc(OCCOc2ccc(/C=N/n3cnnc3)cc2OC)c1	116
Cc1ccc(/C=C(/NC(=O)c2ccccc2I)C(=O)Nc2ccccc2)o1	i
Cc1ccc(C(=O)Nc2ccc(S(=O)(=O)N3CCC(C)CC3)cc2)cc1	i
CCC(=O)N1c2ccccc2NC2=C(C(=O)CC(c3ccccc3)C2)C1c1cccc(Br)c1 (stereo not drawn)	i
Cc1cc(C)c(NC(=O)C2C3CCC4C(CCC32)C4(Cl)Cl)c(C)c1 (stereo not drawn)	103
CCC(C)c1ccc(OCCOc2c(Cl)cc(/C=N/n3cnnc3)cc2OC)cc1 (stereo not drawn)	i
CC(=O)c1ccc(-n2c(C)ccc2C)cc1	i
Cc1cc(C)n(C(=O)C(C)Oc2ccc(Cl)cc2)n1 (stereo not drawn)	i
COc1ccc(-c2nc3sc4c(c3c(=O)[nH]2)CCCC4)cc1C	61
O=C(CC(c1ccccc1)c1cc(C(=O)N2CCOCC2)ccc1O)N1CCOCC1 (stereo not drawn)	i
COC(=O)c1ccccc1NC(=O)COc1ccc2ccccc2c1	i
O=C1c2c(Cl)ccc(Cl)c2C(=O)N1c1ccccc1O	i
C/C(=N\NC(=O)c1cc(C(C)(C)C)[nH]n1)c1ccc([N+](=O)[O-])cc1	i
SMILES	VHR inh color
O=S(=O)(Nc1cc(Cl)c(O)c2ccccc12)c1ccc(F)cc1	i
CCOc1ccc2oc(-c3ccccc3)c(C(=O)O)c2c1	i
CCCOc1ccc(Br)cc1/C=C(/C#N)c1nc2ccc(C)cc2[nH]1	i
Cc1ccc2cccc(OC(=O)c3oc4ccccc4c3C)c2n1	i
C=CCn1c(CCCN2C(=O)c3cccc4cccc(c34)C2=O)nnc1SC/C=C/c1ccccc1	i
O=C(Nc1cccc2ccccc12)C1C(c2ccccc2)=C1c1ccccc1	100
CN(/C(=N\S(=O)(=O)c1ccc(Cl)cc1)c1ccccc1)c1ccc(O)cc1	i
C=CCc1ccccc1OCCn1cc(C=C2C(=O)NC(=S)NC2=O)c2ccccc21	i
O=C1c2ccccc2C(=O)N1c1ncc(Cc2cccc(C(F)(F)F)c2)s1	i
COc1ccc(C2CC(=O)C3=C(C2)Nc2ccccc2NC3c2ccc(OC(F)(F)F)cc2)cc1 (stereo not drawn)	i
Fc1c(F)c(C(F)(F)F)c(F)c(F)c1Oc1cccc2cccnc12	98
CCOC(=O)c1ccc(-c2ccc(/C=C3/C(=O)NN(c4ccc(F)cc4)C3=O)o2)cc1	i
O=C(NCC(O)c1ccccc1)C(=O)Nc1ccccc1 (stereo not drawn)	i
Cc1ccc(COc2ccc3c(c2)oc(=O)c2ccccc23)cc1	i
CC(C)COc1ccc(C(=O)Nc2ccc(Cl)c(Cl)c2)cc1	i
CCC(CC)NCc1c[nH]c2ccccc12	i
Cc1ccc(/C=C2\SC(=S)N(CCS(=O)(=O)O)C2=O)cc1	63
O=S(=O)(Nc1ccc(Nc2ccccc2)cc1)c1ccc2ccccc2c1	i
COc1ccc(/C=C2\SC(=S)N(CCS(=O)(=O)O)C2=O)cc1	67
Cc1cccc(NC(=O)C2CC2(c2ccccc2)c2ccccc2)c1C (stereo not drawn)	i
COc1ccc(CNC(=O)C(=O)Nc2cccc(Cl)c2)cc1	i
CCOC(=O)c1c(NC(=O)C(c2ccccc2)c2ccccc2)sc2c1CC(C)(C)OC2	i
NC(=O)C(=O)Nc1cccc2ccccc12	i
CCOc1ccccc1NC(=O)c1c(NC(=O)c2cccc(F)c2)sc2c1CCC(C)C2 (stereo not drawn)	116
COc1ccc(C2CC(=O)C3=C(C2)Nc2ccccc2NC3c2cc3c(cc2Cl)OCO3)cc1 (stereo not drawn)	i
Cn1/c(=N/N=C/c2cccc(Cl)c2Cl)sc2ccccc21	i
O=C(Nc1ccccc1[N+](=O)[O-])c1c(-c2cnc3ccccc3c2C(=O)Nc2ccccc2[N+](=O)[O-])cnc2ccccc12	i
CCc1ccc(N2C(=O)/C(=C/c3cc(Cl)c(OCC(=O)O)c(Cl)c3)C(=O)NC2=S)cc1	i

Assay outcomes deposited in PubChem by Sanford-Burnham Center for Chemical Genomics.
